Results: PubChem BioAssay AID1159580 (chemical genetic matrix, 2015)
About 2,000 (36%) of roughly 5,500 compounds were called active. About 18% were inconclusive and are not listed. No stated cut-off is given here; in the data, active means normalized growth mostly below about 0.91 (no sharp cut-off); inconclusive means no clear call, values can overlap the other calls; inactive means mostly above about 0.92. The list shows a part of the results.

Assay: chemical genetic growth profiling, strain panel (AID 1159580);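 further: tested at 20 µM; growth read once vehicle control cultures reached saturation at 30 °C; 1 = growth at the plate median or of vehicle wells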
Details: growth OD
[1] = S. cerevisiae deletion strains, locus YAL013W, strain DEP1, stronger effect = lower value
[2] = S. cerevisiae deletion strains, locus YBR229C, strain ROT2, stronger effect = lower value
[3] = S. cerevisiae deletion strains, locus YCL061C, strain MRC1, stronger effect = lower value
[4] = S. cerevisiae deletion strains, locus YDL101C, strain DUN1, stronger effect = lower value
[5] = S. cerevisiae deletion strains, locus YDR150W, strain NUM1, stronger effect = lower value
[6] = S. cerevisiae deletion strains, locus YEL061C, strain CIN8, stronger effect = lower value
[7] = S. cerevisiae deletion strains, locus YGR078C, strain PAC10, stronger effect = lower value
[8] = S. cerevisiae deletion strains, locus YHR030C, strain SLT2, stronger effect = lower value
[9] = S. cerevisiae deletion strains, locus YHR087W, strain rtc3, stronger effect = lower value
[10] = S. cerevisiae deletion strains, locus YJR043C, strain POL32, stronger effect = lower value
[11] = S. cerevisiae deletion strains, locus YJR075W, strain HOC1, stronger effect = lower value
[12] = S. cerevisiae deletion strains, locus YKL190W, strain CNB1, stronger effect = lower value
[13] = S. cerevisiae deletion strains, locus YLR039C, strain RIC1, stronger effect = lower value
[14] = S. cerevisiae deletion strains, locus YLR058C, strain SHM2 (second series), stronger effect = lower value
[15] = S. cerevisiae deletion strains, locus YLR085C, strain ARP6, stronger effect = lower value
[16] = S. cerevisiae deletion strains, locus YLR262C, strain YPT6, stronger effect = lower value
[17] = S. cerevisiae deletion strains, locus YML094W, strain GIM5, stronger effect = lower value
[18] = S. cerevisiae deletion strains, locus YMR219W, strain ESC1, stronger effect = lower value
[19] = S. cerevisiae deletion strains, locus YMR263W, strain SAP30, stronger effect = lower value
[20] = S. cerevisiae deletion strains, locus YMR307W, strain GAS1, stronger effect = lower value
[21] = S. cerevisiae deletion strains, locus YNL153C, strain GIM3, stronger effect = lower value
[22] = S. cerevisiae deletion strains, locus YNL298W, strain CLA4 (second series), stronger effect = lower value
[23] = S. cerevisiae deletion strains, locus YNL322C, strain KRE1, stronger effect = lower value
[24] = S. cerevisiae deletion strains, locus YNR030W, strain Alg12, stronger effect = lower value
[25] = S. cerevisiae deletion strains, locus YOL006C, strain TOP1, stronger effect = lower value
[26] = S. cerevisiae deletion strains, locus YPL055C, strain LGE1, stronger effect = lower value
[27] = S. cerevisiae deletion strains, locus YPL241C, strain CIN2, stronger effect = lower value
[28] = S. cerevisiae deletion strains, locus YPR135W, strain CTF4, stronger effect = lower value
[29] = S. cerevisiae strains, strain wild type, stronger effect = lower value
[30] = S. cerevisiae deletion strains, locus YNL128W, strain TEP1, stronger effect = lower value

Measured: normalized growth

COc1cc(/C=C2/N=C(c3ccccc3I)OC2=O)cc(OC)c1OC
inactive: [1] 1 | [2] 1.01 | [3] 1.01 | [4] 1.03 | [5] 0.888 | [6] 0.984 | [7] 1 | S. cerevisiae deletion strains, locus YGR229C, strain SMI1, stronger effect = lower value 0.981 | [8] 0.956 | [9] 1.01 | [10] 1 | [11] 1.01 | [12] 0.995 | [13] 0.964 | [14] 0.996 | [15] 1.01 | [16] 0.947 | [17] 1.02 | [18] 1 | [19] 1 | [20] 0.961 | [21] 1.01 | [22] 1.01 | [23] 0.994 | [24] 0.982 | [25] 0.998 | [26] 1.12 | [27] 0.967 | [28] 0.903 | [29] 0.989

COc1cc(/C=C2/SC(=S)NC2=O)cc(OC)c1OC
active: [1] 0.915 | [2] 0.894 | [4] 0.865 | [7] 0.877 | [11] 0.822 | [13] 0.725 | [14] 0.919 | [16] 0.73 | [18] 0.926 | [19] 0.901 | [21] 0.92 | [23] 0.926
inactive: [5] 0.897 | [6] 0.977 | [8] 0.87 | [9] 0.911 | [10] 0.948 | [15] 0.845 | [17] 0.969 | [20] 0.887 | [30] 0.977 | [22] 0.912 | [24] 0.922 | [26] 0.881 | [27] 0.885 | [28] 0.809

COc1cc(/C=C/C=O)cc(OC)c1OC
inactive: [1] 1.03 | S. cerevisiae deletion strains, locus YBR021W, strain FUR4, stronger effect = lower value 1.01 | [2] 1.01 | S. cerevisiae deletion strains, locus YCL029C, strain bik1, stronger effect = lower value 1.03 | S. cerevisiae deletion strains, locus YDL035C, strain GPR1, stronger effect = lower value 1.04 | S. cerevisiae deletion strains, locus YDL074C, strain BRE1, stronger effect = lower value 1.07 | [4] 1.02 | S. cerevisiae deletion strains, locus YDL185W, strain tfp1, stronger effect = lower value 1 | S. cerevisiae deletion strains, locus YDL192W, strain arf1, stronger effect = lower value 1.02 | S. cerevisiae deletion strains, locus YDR101C, strain arx1, stronger effect = lower value 1.02 | S. cerevisiae deletion strains, locus YDR162C, strain NBP2, stronger effect = lower value 1.07 | S. cerevisiae deletion strains, locus YDR318W, strain mcm21, stronger effect = lower value 1.03 | S. cerevisiae deletion strains, locus YDR388W, stronger effect = lower value 1.01 | S. cerevisiae deletion strains, locus YDR502C, strain sam2, stronger effect = lower value 1.02 | S. cerevisiae deletion strains, locus YER110C, stronger effect = lower value 1 | S. cerevisiae deletion strains, locus YER155C, strain BEM2, stronger effect = lower value 1.02 | S. cerevisiae deletion strains, locus YER167W, strain BCK2, stronger effect = lower value 1.02 | S. cerevisiae deletion strains, locus YGL078C, strain dbp3, stronger effect = lower value 1.01 | S. cerevisiae deletion strains, locus YGL086W, strain mad1, stronger effect = lower value 1.02 | S. cerevisiae deletion strains, locus YGL248W, strain PDE1, stronger effect = lower value 1.04 | [7] 1.04 | S. cerevisiae deletion strains, locus YGR135W, strain pre9, stronger effect = lower value 0.998 | S. cerevisiae deletion strains, locus YGR252W, strain gcn5, stronger effect = lower value 1.03 | S. cerevisiae deletion strains, locus YHR079C, strain IRE1 (second series), stronger effect = lower value 1 | S. cerevisiae deletion strains, locus YHR094C, strain hxt1, stronger effect = lower value 0.995 | S. cerevisiae deletion strains, locus YHR129C, strain ARP1, stronger effect = lower value 1.02 | S. cerevisiae deletion strains, locus YHR200W, strain rpn10, stronger effect = lower value 1.01 | S. cerevisiae deletion strains, locus YIL066C, strain RNR3, stronger effect = lower value 1.02 | S. cerevisiae deletion strains, locus YIL073C, strain SPO22, stronger effect = lower value 1.06 | S. cerevisiae deletion strains, locus YIL125W, strain kgd1, stronger effect = lower value 1 | S. cerevisiae deletion strains, locus YIR030C, strain dcg1, stronger effect = lower value 1.01 | S. cerevisiae deletion strains, locus YJL095W, strain BCK1, stronger effect = lower value 1.06 | S. cerevisiae deletion strains, locus YJL134W, strain LCB3, stronger effect = lower value 1.01 | S. cerevisiae deletion strains, locus YJL168C, strain set2, stronger effect = lower value 0.997 | S. cerevisiae deletion strains, locus YJL187C, strain SWE1 (second series), stronger effect = lower value 1.04 | [10] 1.06 | S. cerevisiae deletion strains, locus YKL009W, strain mrt4, stronger effect = lower value 1.01 | S. cerevisiae deletion strains, locus YKL068W, stronger effect = lower value 0.994 | S. cerevisiae deletion strains, locus YKL085W, strain MDH1 (second series), stronger effect = lower value 1.01 | S. cerevisiae deletion strains, locus YKL085W, strain MDH1, stronger effect = lower value 1.01 | [12] 1.01 | S. cerevisiae deletion strains, locus YKR001C, strain vps1, stronger effect = lower value 1.07 | [13] 1.14 | S. cerevisiae deletion strains, locus YLR058C, strain SHM2, stronger effect = lower value 1.03 | S. cerevisiae deletion strains, locus YLR102C, strain apc9, stronger effect = lower value 0.999 | [16] 1.13 | S. cerevisiae deletion strains, locus YLR268W, strain sec22, stronger effect = lower value 1.03 | S. cerevisiae deletion strains, locus YLR342W, strain FKS1 (second series), stronger effect = lower value 1.09 | S. cerevisiae deletion strains, locus YLR371W, strain rom2, stronger effect = lower value 0.991 | S. cerevisiae deletion strains, locus YLR418C, strain cdc73, stronger effect = lower value 1.02 | S. cerevisiae deletion strains, locus YML016C, strain PPZ1, stronger effect = lower value 1.02 | S. cerevisiae deletion strains, locus YML032C, strain rad52, stronger effect = lower value 1.03 | S. cerevisiae deletion strains, locus YML124C, strain tub3, stronger effect = lower value 0.996 | S. cerevisiae deletion strains, locus YMR078C, strain ctf18, stronger effect = lower value 0.994 | S. cerevisiae deletion strains, locus YMR223W, strain ubp8, stronger effect = lower value 1.01 | [19] 1.03 | [20] 1.06 | S. cerevisiae deletion strains, locus YNL067W, strain RPL9B, stronger effect = lower value 1.03 | [30] 1.03 | S. cerevisiae deletion strains, locus YNL233W, strain BNI4, stronger effect = lower value 1.04 | S. cerevisiae deletion strains, locus YNL250W, strain rad50, stronger effect = lower value 1 | S. cerevisiae deletion strains, locus YNL271C, strain bni1, stronger effect = lower value 1 | S. cerevisiae deletion strains, locus YNL298W, strain CLA4, stronger effect = lower value 0.995 | S. cerevisiae deletion strains, locus YNL307C, strain MCK1, stronger effect = lower value 1 | S. cerevisiae deletion strains, locus YNR052C, strain pop2, stronger effect = lower value 1 | [25] 1.22 | S. cerevisiae deletion strains, locus YOL012C, strain htz1 0.967 | S. cerevisiae deletion strains, locus YOL147C, strain pex11, stronger effect = lower value 1.01 | S. cerevisiae deletion strains, locus YOR061W, strain CKA2, stronger effect = lower value 1.04 | S. cerevisiae deletion strains, locus YOR069W, strain VPS5, stronger effect = lower value 1.01 | S. cerevisiae deletion strains, locus YOR136W, strain idh2, stronger effect = lower value 1.01 | S. cerevisiae deletion strains, locus YOR144C, strain elg1, stronger effect = lower value 0.998 | S. cerevisiae deletion strains, locus YOR184W, strain ser1, stronger effect = lower value 1.07 | S. cerevisiae deletion strains, locus YOR316C, strain cot1, stronger effect = lower value 0.988 | [26] 1.08 | [27] 1.01 | S. cerevisiae deletion strains, locus YPR119W, strain clb2, stronger effect = lower value 0.995 | S. cerevisiae deletion strains, locus YPR141C, strain kar3, stronger effect = lower value 1 | S. cerevisiae deletion strains, locus YPR163C, strain tif3, stronger effect = lower value 1.02 | S. cerevisiae deletion strains, locus YPR167C, strain met16, stronger effect = lower value 1.01 | S. cerevisiae deletion strains, strain wtn01, stronger effect = lower value 1.03 | [29] 1.05

CNS(=O)(=O)c1cc(Br)ccc1S(=O)c1ccccc1C(=O)O (stereo not drawn)
inactive: [1] 1 | [2] 1 | [3] 1 | [4] 1.05 | [5] 1.01 | [6] 1.02 | [7] 1.01 | [8] 0.98 | [9] 1.03 | S. cerevisiae deletion strains, locus YJL187C, strain SWE1, stronger effect = lower value 1 | [10] 1 | [11] 0.997 | [12] 0.982 | [13] 1.01 | [14] 0.992 | [15] 0.983 | [16] 1.02 | [18] 1.01 | [19] 0.984 | [20] 0.942 | [21] 1.03 | [22] 0.995 | [23] 1.01 | [24] 1.03 | [25] 0.975 | [26] 1.04 | [27] 1.04 | [28] 1.15 | [29] 0.968
active: [17] 1.15 [resistant]
